# TDP1 cell noCPT – qHTS for Inhibitors of human tyrosyl-DNA phosphodiesterase 1 (TDP1): qHTS in cells in absence of CPT. DT40 Tdp1-/- hTDP1 cells, no CPT, ATP luminescence, 48 h. Potency, µM (doses to about 46.2 µM), without a hit: top-dose activity change, negative = growth inhibition, hits mostly inhibitors. 420,000 compounds, 15% hits. AID 686978, 2013; note: potency is the fitted concentration of half-maximal effect; nearly all actives have a fitted effect of over 55% in size
#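 Seeded 400 DT40-hTDP1 cells/well (vehicle DMSO, no 20 nM CPT); pinned compounds; ≥48 hr at 37 °C; CellTiter-Glo luminescence as viability measure.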
# HT1080-NT tox – kills 2HG-producing HT-1080-NT fibrosarcoma cells; 360,000 compounds, 1.6% hits; HT-1080-NT fibrosarcoma viability, CellTiter-Glo ATP luminescence, 48 h; Potency, µM (titrated, usually from 46.1 µM), inactives show top-dose activity, negative = less viability, most hits filed as cytotoxic; AID 686970;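 note: NT is the 2HG producing partner of a matched IDH1 knockdown line; potency is the fitted concentration of half-maximal effect; 0% = DMSO-treated cells and -100% = media-only wells without cells; nearly all actives have a fitted effect of over 55% in size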
#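 HT-1080-NT fibrosarcoma cells (2HG-overproducing), 750 cells/well in RPMI with 5% FBS, dosed after 2 h and incubated 48 h at 37C. CellTiter-Glo luminescence normalized to DMSO and no-cell wells; concentration-response curves fitted and classed.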
# DT40 TDP1 CPT – growth inhibition of DT40 Tdp1-/-;hTDP1 cells with camptothecin (screen for TDP1 inhibitors); chicken DT40 Tdp1-/-;hTDP1 cells + 20 nM CPT, ATP luminescence, 48 h; Potency, µM (doses to about 46.2 µM), without a hit: top-dose activity change, negative = growth inhibition, hits mostly inhibitors; 420,000 compounds, 12% hits; note: potency is the fitted concentration of half-maximal effect; nearly all actives have a fitted effect of over 55% in size
#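 Cell growth measured by CellTiter-Glo luminescence after a minimum 48 h, 37 C compound exposure with 20 nM CPT in Tdp1-knockout DT40 cells stably expressing hTDP1, seeded 400/well; qHTS titration format.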
# ELG1 repair inh – blocks ELG1-dependent DNA repair in HEK293T cells. 330,000 compounds, 2.3% hits. Potency, µM (top dose mostly 46.1 µM), inactives show at the highest dose activity change, negative = inhibition, most hits filed as inhibitors. HEK293T ELG1-luciferase reporter, luminescence, 16 h; DNA damage induced by 5-fluorouridine. AID 504467; note: potency is the fitted concentration of half-maximal effect; nearly all actives have a fitted effect of over 55% in size
#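 Step one: seed 2,000 cells per well. Step two: pin-transfer compound or DMSO alongside 5-fluorouridine. Step three: incubate 16 hr, 37 °C, 5% CO2. Step four: add ONE-Glo, wait 30 min, read luminescence.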
# HT1080 IDH1KD tx – kills HT-1080 cells with IDH1 knockdown. HT-1080 IDH1 knockdown viability, ATP luminescence, 48 h. 360,000 compounds, 2% hits. AID 686971. Potency, µM (titrated, usually from 46.1 µM), for the others: at the top dose activity, negative = toxicity, hits mostly cytotoxic;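 note: potency is the fitted concentration of half-maximal effect; 0% = DMSO wells and -100% = cell-free medium wells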
#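 After a 2 h attachment period, IDH1KD HT-1080 cells took pin-transferred compound for 48 h at 37 °C; ATP-based luminescence after 10 min room-temperature reagent incubation reported viability.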
# IL-1B inflam inh – inflammasome signaling inhibition, IL-1 beta readout; activity change, % at 57.5 µM; THP-1 LPS/ATP IL-1B secretion, AlphaLISA, 16 h; active compounds read low; 360,000 compounds, 4.7% hits; in the data active = activity change below about -50%; inconclusive = mostly about -30% to -49%
#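 Secreted IL-1B measured by AlphaLISA bead assay after 16 h compound exposure of THP-1 cells; compounds (final up to 57.5 uM) added 1 h before LPS (250 ng/mL) and ATP (1.25 mM) stimulation; lower signal means less secretion.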
# Active calls of the source: *; ? = inconclusive; . = no result given. Only some compounds are listed: those with a hit (about 19% of all), similar ones and a draw of the others. Unless noted, calls come from the whole dose curve; as a rule, active = well fitted curve in the direction sought with a large enough effect; inconclusive = small, poorly fitted or top-dose-only effect, or another doubt; inactive = no such curve, though single readings can be large; an effect the other way counts as inactive or inconclusive. Unless noted, % is set by controls: 0 for no effect and ±100 for the full control effect.
SMILES,TDP1 cell noCPT,HT1080-NT tox,DT40 TDP1 CPT,ELG1 repair inh,HT1080 IDH1KD tx,IL-1B inflam inh
CCOC(=O)c1c(C)oc2c(F)c(F)c(F)c(F)c2c1=O,21µM*,?,16µM*,?,?,-121*
O=C(Nc1ccc(Nc2ccccc2)cc1)Nc1ccccc1Cl,7.3µM*,?,18µM*,?,?,?
CCOc1ccc(C(NC(C)=O)c2cc(Cl)c3cccnc3c2O)cc1 (configuration not stated),4µM*,.,3.2µM*,.,.,.
COc1ccc(C(=O)Oc2ccc3oc(=O)sc3c2)cc1,?,-1%,13µM*,?,2%,-6
Cc1ccc(Cl)cc1N1CCN(c2nc3ccccc3c3nc(-c4cccnc4)nn23)CC1,-9%,.,-14%,.,.,.
CCN(CC(=O)Nc1ccc(NC(C)=O)cc1)C(=O)c1ccccc1SCc1c(C)noc1C,6%,0%,10%,0%,0%,-7
O=C(Nc1ccc(O)c(C(=O)O)c1)c1ccc2c(c1)C(=O)N(CC1CCCO1)C2=O (configuration not stated),0%,7%,-4%,-5%,5%,19
Cc1ccc2nccc(/C=C/c3ccc(N(C)C)cc3)c2c1,14µM*,.,11µM*,.,.,.
Cc1ccc(NC(=O)Cn2c(=O)n(Cc3ccco3)c(=O)c3sc4ccccc4c32)c(C)c1,-18%,.,?,.,.,.
CCn1c2ccccc2c2cc(NS(=O)(=O)c3ccccc3C)ccc21,21µM*,?,?,?,?,13
CCOc1ccc(NC(=S)NCCCc2ccccc2)cc1,?,0%,?,5%,1%,-18
Cc1ccc(C(=O)CCNc2cccc(Br)c2)o1,18µM*,1%,21µM*,6%,-2%,-13
CCCCC(=O)Nc1ccc(C(=O)c2ccccc2)cc1,?,4%,-19%,23%,-12%,-60*
O=C1/C(=C\c2cccnc2)SC(=S)N1C1CCS(=O)(=O)C1 (configuration not stated),18µM*,-27%,3.7µM*,?,?,-79*
CN(C(=O)c1cccc(NC(=O)Cc2cccc(NC(=O)C3CCCN(C(=O)c4ccccc4)C3)c2)c1)C1CCC1 (configuration not stated),?,4%,?,.,6%,0
CCOC(=O)c1c(NC(=O)COC(=O)c2nc(Cl)ccc2Cl)sc(C(=O)N(C)C)c1C,1%,-1%,2%,-15%,-2%,0
COc1cccc(NC(=O)CN(C)C(=O)CSc2ncnc3sc(C)c(C)c23)c1,?,-1%,?,?,2%,7
CCCCn1c(N)c(N(CC(C)C)C(=O)CCNC(=O)c2ccc(Br)cc2)c(=O)[nH]c1=O,-14%,0%,0%,15%,1%,-9
S=C(Nc1cccc(Cl)c1)N(CCCN1CCCC1)Cc1cccn1Cc1ccc(Cl)cc1,18µM*,16µM*,?,-13%,18µM*,-101*
O=C1CC(NC(=O)C(F)(F)F)c2cc3c(cc21)OCO3 (configuration not stated),1%,?,6%,0%,?,-3
COCCNCc1ccccc1[N+](=O)[O-],8%,10%,-2%,6%,7%,48
CCOc1ccc(NS(=O)(=O)c2ccc(C(=O)NCc3ccncc3)cc2)cc1,13µM*,-1%,?,-8%,1%,8
Cn1c(N)c(C(=O)CSc2nc(N)cc(N)n2)c(=O)n(C)c1=O,10%,0%,-2%,3%,3%,11
CC(C)(C)n1nnnc1C(c1ccncc1)N(Cc1ccccc1)Cc1ccco1 (configuration not stated),23µM*,-3%,?,-1%,0%,?
CN(C)c1ncc(CN2CCC(CO)(CCCc3ccccc3)CC2)s1,?,0%,-23%,?,1%,0
SMILES,TDP1 cell noCPT,HT1080-NT tox,DT40 TDP1 CPT,ELG1 repair inh,HT1080 IDH1KD tx,IL-1B inflam inh
CCc1nc(-c2ccc(C)c(S(=O)(=O)N3CCN(c4ccc(C(C)=O)cc4)CC3)c2)no1,7.3µM*,.,13µM*,.,.,.
Cc1csc(NC(=O)c2ccc(Cn3nc(C)c(Br)c3C)o2)n1,21µM*,?,?,9.2µM*,-34%,-73*
COC(=O)[C@@H](NC(=O)NCCC1=CCCCC1)C(C)C,-7%,-5%,-18%,6%,-5%,3
COc1ccc(C)cc1Nc1n[n+](C)c(-c2ccc(O)cc2O)s1,-23%,13%,-13%,9%,12%,18
CCN(CC)CCCn1c2c(c(SCC(=O)Nc3ccc(OC(F)(F)F)cc3)nc1=O)CCC2,?,-14%,?,9%,-16%,-69*
COc1ccc(S(=O)(=O)NC(C)C(=O)N2CCCC2)cc1C (configuration not stated),-1%,-3%,39%,16%,8%,15
O=C(CCN1C(=O)/C(=C/c2ccccc2Cl)SC1=S)NC1CCCC1,9.2µM*,-3%,8.2µM*,10%,-2%,?
CCOC(=O)c1sc(=S)n(C)c1NC(=O)c1ccccc1,21µM*,2%,?,6%,6%,15
CC1(C)Cc2nc3sc4c(=O)n(CC(N)=O)cnc4c3cc2CO1,-9%,3%,-3%,?,8%,24
COC(=O)c1ccc(C)c(NS(=O)(=O)c2ccc3c(c2)OCCO3)c1,0.92µM*,0.5µM*,0.92µM*,?,0.71µM*,42
COc1ccc(F)cc1S(=O)(=O)Nc1cc2c3c(c1)CCN3C(=O)CC2,-1%,-4%,-9%,?,1%,26
COc1cc(C)ccc1S(=O)(=O)NC(=O)C1(C)CCN1C(=O)c1ccc(C(F)(F)F)nc1C (configuration not stated),13%,2%,6%,.,7%,-8

# Assay outcomes deposited in PubChem BioAssay by National Center for Advancing Translational Sciences (NCATS).
